The text below walks through data of PMC11006913.

PROP1 (Homo sapiens, UniProt O75360 56-141, R99H), sequence (O75360 56-141 R99H): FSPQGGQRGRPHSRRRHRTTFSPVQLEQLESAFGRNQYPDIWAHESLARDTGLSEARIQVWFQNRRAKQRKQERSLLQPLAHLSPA
PROP1 (Homo sapiens, UniProt O75360 56-141, F88S), sequence (O75360 56-141 F88S): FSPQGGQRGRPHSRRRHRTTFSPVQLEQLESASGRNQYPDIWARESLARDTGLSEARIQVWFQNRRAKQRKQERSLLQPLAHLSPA
SHOX, sequence (O15266 103-189): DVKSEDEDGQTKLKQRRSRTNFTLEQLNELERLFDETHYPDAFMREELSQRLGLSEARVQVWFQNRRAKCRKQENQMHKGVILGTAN

One assay deals with HOXB4 (Homo sapiens, UniProt P17483 148-234). The experiment in a line: PBM; 200 nM protein, PBS. Conditions: dsDNA, one strand shown.
HOXB4 (Homo sapiens, UniProt P17483 148-234), sequence (P17483 148-234): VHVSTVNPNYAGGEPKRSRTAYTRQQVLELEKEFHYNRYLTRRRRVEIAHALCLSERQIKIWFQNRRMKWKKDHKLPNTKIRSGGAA
With CTTAAGCA, the binding signal is 10.1 upbm affinity estimate (log intensity, higher = more binding, comparable within an allelic series).
As to GGATTCCC, the binding signal was 7.58 upbm affinity estimate (log intensity, higher = more binding, comparable within an allelic series).
As for AAGCTCTC, the binding signal was 7.48 upbm affinity estimate (log intensity, higher = more binding, comparable within an allelic series).
As for CAGTGTGC, the binding signal is 7.61 upbm affinity estimate (log intensity, higher = more binding, comparable within an allelic series).
Same read-out and setting: under GATTATTA stands 12.9 upbm affinity estimate (log intensity, higher = more binding, comparable within an allelic series); under ATTAAAGC, 11.7 upbm affinity estimate (log intensity, higher = more binding, comparable within an allelic series); under ATTACTTA, 12.1 upbm affinity estimate (log intensity, higher = more binding, comparable within an allelic series).
As to GCCTCTCC, the binding signal is 7.31 upbm affinity estimate (log intensity, higher = more binding, comparable within an allelic series).
Same read-out and setting: under CCGTGCGC stands 7.73 upbm affinity estimate (log intensity, higher = more binding, comparable within an allelic series); under CCCGAGCC, 7.67 upbm affinity estimate (log intensity, higher = more binding, comparable within an allelic series).
In the case of AGCATTAG, the binding signal was 10.5 upbm affinity estimate (log intensity, higher = more binding, comparable within an allelic series).
In the case of AATATAAA, the binding signal was 10.6 upbm affinity estimate (log intensity, higher = more binding, comparable within an allelic series).

The next assay addresses SHOX (Homo sapiens, UniProt O15266 103-189). The experiment in a line: PBM; 200 nM protein, PBS. The note with it: dsDNA, one strand shown.
As for GTGCTTAA, the binding signal is 9.04 upbm affinity estimate (log intensity, higher = more binding, comparable within an allelic series).
Consider CCAGATAA, for which the binding signal is 8.47 upbm affinity estimate (log intensity, higher = more binding, comparable within an allelic series).
On the same count and under the same terms, under GTTAGTCA stands 8.37 upbm affinity estimate (log intensity, higher = more binding, comparable within an allelic series).
Still for that read-out and setting: under GATTGAGA stands 8.1 upbm affinity estimate (log intensity, higher = more binding, comparable within an allelic series); under CTCAATAA, 9.16 upbm affinity estimate (log intensity, higher = more binding, comparable within an allelic series).
With CTTATAGA, the binding signal is 8.03 upbm affinity estimate (log intensity, higher = more binding, comparable within an allelic series).
In the case of GCTGATGA, the binding signal was 8.21 upbm affinity estimate (log intensity, higher = more binding, comparable within an allelic series).
As for AAATTATC, the binding signal was 10.4 upbm affinity estimate (log intensity, higher = more binding, comparable within an allelic series).
As to ACAATCAA, the binding signal was 8.45 upbm affinity estimate (log intensity, higher = more binding, comparable within an allelic series).
Same read-out and setting: under ACGTAATC stands 8.86 upbm affinity estimate (log intensity, higher = more binding, comparable within an allelic series); under GAACTAAA, 8.27 upbm affinity estimate (log intensity, higher = more binding, comparable within an allelic series); under TCAAGTAA, 8.54 upbm affinity estimate (log intensity, higher = more binding, comparable within an allelic series).
Take AATGGTAC: the binding signal is 8.43 upbm affinity estimate (log intensity, higher = more binding, comparable within an allelic series).
As for AATATCGA, the binding signal was 8.49 upbm affinity estimate (log intensity, higher = more binding, comparable within an allelic series).
As to CATATGGG, the binding signal is 7.77 upbm affinity estimate (log intensity, higher = more binding, comparable within an allelic series).
On to ACTGTTAA, for which the binding signal is 8.56 upbm affinity estimate (log intensity, higher = more binding, comparable within an allelic series).
On the same count and under the same terms, under CATTTTCC stands 8.3 upbm affinity estimate (log intensity, higher = more binding, comparable within an allelic series); under ATCTATTG, 8.32 upbm affinity estimate (log intensity, higher = more binding, comparable within an allelic series); under AATCGGTA, 8.66 upbm affinity estimate (log intensity, higher = more binding, comparable within an allelic series).
TTAGGAAA: the binding signal is 8.58 upbm affinity estimate (log intensity, higher = more binding, comparable within an allelic series).
Regarding ATTGCTAC, the binding signal was 8.23 upbm affinity estimate (log intensity, higher = more binding, comparable within an allelic series).
As to TCATAACA, the binding signal is 8.35 upbm affinity estimate (log intensity, higher = more binding, comparable within an allelic series).
With CTATCATC, the binding signal was 8.16 upbm affinity estimate (log intensity, higher = more binding, comparable within an allelic series).
Regarding GAATTAGA, the binding signal is 9.8 upbm affinity estimate (log intensity, higher = more binding, comparable within an allelic series).
With GAAAAGTA, the binding signal was 7.94 upbm affinity estimate (log intensity, higher = more binding, comparable within an allelic series).
Take TAACGACA: the binding signal is 8.33 upbm affinity estimate (log intensity, higher = more binding, comparable within an allelic series).
Consider ATTCATGA, for which the binding signal was 8.41 upbm affinity estimate (log intensity, higher = more binding, comparable within an allelic series).
On the same count and under the same terms, under AGATATTG stands 8.52 upbm affinity estimate (log intensity, higher = more binding, comparable within an allelic series).

In the next assay the target is HOXB4 (Homo sapiens, UniProt P17483 148-234, V174I). The experiment in a line: PBM; 200 nM protein, PBS. The note with it: dsDNA, one strand shown.
HOXB4 (Homo sapiens, UniProt P17483 148-234, V174I), sequence (P17483 148-234 V174I): as the sequence (P17483 148-234) above, with V27I counted along it
Regarding CTTAAGCA, the binding signal is 10.1 upbm affinity estimate (log intensity, higher = more binding, comparable within an allelic series).
As for GGATTCCC, the binding signal was 7.52 upbm affinity estimate (log intensity, higher = more binding, comparable within an allelic series).
On the same count and under the same terms, as for AAGCTCTC, the figure is 7.53 upbm affinity estimate (log intensity, higher = more binding, comparable within an allelic series).
In the case of CAGTGTGC, the binding signal was 7.69 upbm affinity estimate (log intensity, higher = more binding, comparable within an allelic series).
As for GATTATTA, the binding signal is 13.5 upbm affinity estimate (log intensity, higher = more binding, comparable within an allelic series).
Same read-out and setting: under ATTAAAGC stands 11.9 upbm affinity estimate (log intensity, higher = more binding, comparable within an allelic series).
Same read-out and setting: as for ATTACTTA, the figure is 12.5 upbm affinity estimate (log intensity, higher = more binding, comparable within an allelic series); as for GCCTCTCC, 7.24 upbm affinity estimate (log intensity, higher = more binding, comparable within an allelic series); as for CCGTGCGC, 7.75 upbm affinity estimate (log intensity, higher = more binding, comparable within an allelic series).
The same measure, in the same setting: under CCCGAGCC stands 7.83 upbm affinity estimate (log intensity, higher = more binding, comparable within an allelic series); under AGCATTAG, 10.7 upbm affinity estimate (log intensity, higher = more binding, comparable within an allelic series).
With AATATAAA, the binding signal is 10.7 upbm affinity estimate (log intensity, higher = more binding, comparable within an allelic series).

In a further assay the target is PROP1 (Homo sapiens, UniProt O75360 56-141). The experiment in a line: PBM; 200 nM protein, PBS. Conditions: dsDNA, one strand shown.
PROP1 (Homo sapiens, UniProt O75360 56-141), sequence (O75360 56-141): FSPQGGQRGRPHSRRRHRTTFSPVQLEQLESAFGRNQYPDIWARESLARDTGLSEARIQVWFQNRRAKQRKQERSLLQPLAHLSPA
For GGATTCCC, the binding signal was 6.63 upbm affinity estimate (log intensity, higher = more binding, comparable within an allelic series).
As to AAGCTCTC, the binding signal is 6.71 upbm affinity estimate (log intensity, higher = more binding, comparable within an allelic series).
On to CAGTGTGC, for which the binding signal is 6.79 upbm affinity estimate (log intensity, higher = more binding, comparable within an allelic series).
GCCTCTCC: the binding signal was 6.75 upbm affinity estimate (log intensity, higher = more binding, comparable within an allelic series).

The next assay addresses PROP1 (Homo sapiens, UniProt O75360 56-141, R99H). The experiment in a line: PBM; 200 nM protein, PBS. The note with it: dsDNA, one strand shown.
Regarding GGATTCCC, the binding signal is 6.7 upbm affinity estimate (log intensity, higher = more binding, comparable within an allelic series).
For the sequence AAGCTCTC, the binding signal is 6.64 upbm affinity estimate (log intensity, higher = more binding, comparable within an allelic series).
Consider CAGTGTGC, for which the binding signal was 6.58 upbm affinity estimate (log intensity, higher = more binding, comparable within an allelic series).
Same read-out and setting: under GCCTCTCC stands 6.63 upbm affinity estimate (log intensity, higher = more binding, comparable within an allelic series).

Another assay concerns the target PROP1 (Homo sapiens, UniProt O75360 56-141, F88S). The experiment in a line: PBM; 200 nM protein, PBS. Conditions: dsDNA, one strand shown.
On to GGATTCCC, for which the binding signal was 6.49 upbm affinity estimate (log intensity, higher = more binding, comparable within an allelic series).
As for AAGCTCTC, the binding signal was 6.84 upbm affinity estimate (log intensity, higher = more binding, comparable within an allelic series).
On the same count and under the same terms, as for CAGTGTGC, the figure is 6.78 upbm affinity estimate (log intensity, higher = more binding, comparable within an allelic series); as for GCCTCTCC, 6.67 upbm affinity estimate (log intensity, higher = more binding, comparable within an allelic series).
